Screening data as filed in PubChem BioAssay.
p47phox inh – inhibitors of human p47phox binding; P14598; p47phox/p22phox peptide binding, fluorescence polarization, 2 h; inhibition, % at 24.7 µM; hit rate 0.53% among 220,000; AID 1274;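 active = inhibition above about 30%, limit read from the data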;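 note: 0% = p47phox with labelled peptide and 100% = labelled peptide alone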
Target sequence (P14598 whole entry, looked up): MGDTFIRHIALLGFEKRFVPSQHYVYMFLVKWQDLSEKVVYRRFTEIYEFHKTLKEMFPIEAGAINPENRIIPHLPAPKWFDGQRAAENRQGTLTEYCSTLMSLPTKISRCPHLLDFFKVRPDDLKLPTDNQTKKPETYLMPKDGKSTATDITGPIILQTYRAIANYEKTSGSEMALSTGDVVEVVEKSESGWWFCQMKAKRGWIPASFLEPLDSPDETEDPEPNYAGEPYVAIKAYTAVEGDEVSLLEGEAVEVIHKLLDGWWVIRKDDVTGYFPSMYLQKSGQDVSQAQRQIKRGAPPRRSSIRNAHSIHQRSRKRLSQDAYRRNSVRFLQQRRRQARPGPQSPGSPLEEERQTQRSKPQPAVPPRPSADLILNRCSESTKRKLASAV
Efa HMGR inh – blocks class II HMG-CoA reductase of Enterococcus faecalis. purified E. faecalis HMGR, NADPH absorbance 340 nm kinetic. inhibition, % at 10 µM. hit rate 0.41% among 190,000. AID 1066;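 active = inhibition above a set limit, the median over all tested compounds plus 3 SD, cut at about 9.5% in these data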;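 note: enzyme runs in reverse so mevalonate oxidation gives rising NADPH absorbance; 0% = complete reaction with DMSO and 100% = background rate lacking mevalonate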
14-3-3 Bad PPI – disrupts binding of bovine 14-3-3 zeta to phospho-Bad peptide | TR-FRET 14-3-3zeta/Dy647-pBad peptide displacement, 1 h | inhibition, % at 21.7 µM | hit rate 0.71% among 220,000;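 active = inhibition above about 70%, limit read from the data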;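 note: 0% = full 14-3-3 plus peptide FRET controls and 100% = background without 14-3-3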
Target sequence (P63103 whole entry, looked up): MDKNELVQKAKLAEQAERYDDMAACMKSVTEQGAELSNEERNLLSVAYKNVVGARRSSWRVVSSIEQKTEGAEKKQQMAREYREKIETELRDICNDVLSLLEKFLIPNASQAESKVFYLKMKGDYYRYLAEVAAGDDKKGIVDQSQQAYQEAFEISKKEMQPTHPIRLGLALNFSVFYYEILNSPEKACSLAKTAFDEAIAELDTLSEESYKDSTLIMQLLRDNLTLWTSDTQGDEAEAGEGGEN
dFosB activator – activators of mouse delta FosB homodimer. P13346. purified delta FosB, TAMRA-CDK5 oligo fluorescence polarization; percent of positive-control signal above neutral wells. activation, % at 25 µM. hit rate 0.99% among 340,000. AID 493131;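 active = mean activation above about 17%, with every replicate also reaching it, limit read from the data, passing the limit was not always enough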
Starred values were filed as active, the others as inactive; ? = inconclusive; nt = no result given. In the library only some 1.9% were active in any assay of this set; here they are far more common.

SMILES | p47phox inh | Efa HMGR inh | 14-3-3 Bad PPI | dFosB activator
CCC(C)C(=O)Nc1nnc(SCC(=O)Nc2ccccc2F)s1 (stereo not drawn) | -5 | 0 | 87* | -4
Cc1cccc(Nc2nc(N)c([N+](=O)[O-])c(NCc3ccccc3)n2)c1 | -7 | nt | -2 | 39*
Cc1cc(C(=O)Nc2cccnc2Cl)on1 | 1 | 0 | -17 | 2
COc1ccc(C(=O)N2CCCC(Nc3ccc(C)c(C)c3)C2)cc1F (stereo not drawn) | nt | nt | nt | -6
COc1ccc(-c2c(C#N)c(N)nc3c2CCCC3)cc1OC | nt | nt | nt | -1
C=CCN(c1ccccc1)S(=O)(=O)c1cccc(C(=O)Nc2ccncc2)c1 | nt | nt | nt | -9
COCCCNCC(=O)c1c(N)n(Cc2ccccc2)c(=O)n(C)c1=O | -7 | -4 | 75* | 5
O=C(Nc1ccc(Oc2ccccc2)cc1)C1CCN(c2ncccn2)CC1 | -14 | -4 | 79* | -6
COc1ccccc1N=Nc1nc(-c2ccccc2)c(-c2ccccc2)[nH]1 | 119* | -3 | 2 | -12
COc1ccc(N=c2ssnc2Cl)cc1 | 13 | 16* | 29 | 2
O=C(CCN1C(=O)/C(=C\c2ccc(F)cc2)SC1=S)Nc1ccc(O)cc1 | nt | nt | nt | 32*
CCSc1nc(O)c(C2OC(=O)c3c2ccc(OC)c3OC)c(=O)n1CC (stereo not drawn) | 2 | -1 | 5 | 4
N#CC(C#N)=Cc1cc2ccccc2nc1N1CCOCC1 | -6 | 14* | 8 | 2
O=C(Nc1ccc(C(F)(F)F)cc1)C1CCCN1S(=O)(=O)c1cccc2cccnc12 (stereo not drawn) | -20 | -4 | -5 | -4
CCCCn1c(CN2CCN(c3cccc(Cl)c3)CC2)nc2c1c(=O)[nH]c(=O)n2C | -12 | 9.8* | -8 | -25
CN(NC(=S)Nc1ccc(OC(F)F)cc1)C(=S)Nc1ccc(OC(F)F)cc1 | -8 | 1 | -5 | -9
O=c1c2ccccc2sn1-c1cc(S(=O)(=O)N2CCOCC2)ccc1N1CCCC1 | 58* | 1 | -8 | -8
Cc1ccc(S(=O)(=O)CS(=O)(=O)c2ccc(C)cc2)cc1 | nt | nt | nt | 5
O=C(O)c1cc(-c2ccc(/C=C3/SC(=S)N(Cc4ccccc4)C3=O)o2)ccc1Cl | -40 | -1 | 100* | -17
COc1cc(OC)cc(-c2c(C#Cc3ccsc3)c3cc(-c4ccc5[nH]ccc5c4)ccc3n2C)c1 | nt | nt | nt | 23*
Cc1ccc(S(=O)(=O)CCCS(=O)(=O)c2ccc(C)cc2)cc1 | 4 | 11* | 0 | 4
C#CCOCCOCCOCCNc1nc(N2CCN(C(=O)Cn3cc(CCCN=C(N)N)nn3)CC2)nc(N2CCN(C(=O)[C@H]([C@@H](C)O)n3cc(CCCCN)nn3)CC2)n1 | nt | nt | nt | 6
COc1ccc(-c2ncc(CN3CCN(CCC(C)C)C(CCO)C3)cn2)cc1 (stereo not drawn) | -1 | 1 | -8 | -6
COc1cc(C(=O)NC2CCN(Cc3nnnn3Cc3ccc(F)cc3)CC2)cc(OC)c1OC | -14 | -3 | -12 | -7
COCCN1C(=O)N(c2cccc(C)c2)C(=O)C1CC(=O)Nc1ccc(F)cc1 (stereo not drawn) | 7 | 1 | 93* | -9
SMILES | p47phox inh | Efa HMGR inh | 14-3-3 Bad PPI | dFosB activator
CCN1CCN(CCNC(=O)c2ccc(/C=C3/Sc4ccccc4N(Cc4cccc(Cl)c4)C3=O)cc2)CC1 | 72* | 0 | 58 | -413
Cn1c(=O)c2c(nc(NCCNC(=O)c3ccco3)n2Cc2ccc(F)cc2)n(C)c1=O | nt | nt | nt | 2
N/C(=N\N=Cc1ccc2c(c1)OCO2)NN=Cc1ccc2c(c1)OCO2 | nt | nt | nt | 42*
Cc1ccc(C(=O)Nc2ccc(N3CCCC3)cc2)c(C)c1 | -19 | -5 | 0 | 49*
O=C(NNC(=O)c1sc2cccc(Cl)c2c1Cl)NC1CCCCC1 | 3 | -7 | -20 | 7
O=C(CN1C(=O)/C(=C/c2ccccc2)SC1=S)NNC(=O)c1ccccc1O | -9 | 3 | -5 | ?
CC(=O)Oc1ccc(/C=C2\N=C(C3CCCCC3)OC2=O)cc1 | -10 | -8 | -13 | -8
Cc1ccccc1-c1nc(CS(=O)(=O)CC(=O)NCCCN2CCCC2)c(C)o1 | -13 | -1 | -1 | 2
COc1ccc(C(=O)Cc2cc3ccccc3oc2=O)cc1 | nt | nt | nt | 3
CCCCC/C=C\C/C=C\C/C=C\CCCCC(=O)O | nt | nt | nt | -10
COC(=O)c1ccc2c(=O)n(C3CCCCC3)c(SCC#N)nc2c1 | -4 | -1 | 74* | -9
O=C(O)C1CCCCC1C(=O)NCc1cn2ccccc2n1 (stereo not drawn) | 36* | 0 | 0 | 0
CCOc1ccccc1OCCCC(=O)NCCc1ccc(S(N)(=O)=O)cc1 | nt | nt | nt | -9
Cc1cc2nc(C3CCCN(C(=O)NCc4ccccc4)C3)[nH]c2cc1C (stereo not drawn) | -9 | 2 | 76* | -10
COc1cccc(C(=O)N2CCN(C3CCC(c4ccccc4)CC3)CC2)c1 (stereo not drawn) | -2 | -6 | 75* | -6
O=C(CN1CCOCC1)Nc1c2c(nc3ccccc13)N(Cc1ccccc1)CC2 | -4 | -2 | 77* | -5
Nc1nc(N)c(-c2cccc(C(F)(F)F)c2)c(Cc2cccc(C(F)(F)F)c2)n1 | nt | nt | nt | 16*
CC1CCCC(NC(=O)CN(C)S(=O)(=O)c2cnc[nH]2)C1C (stereo not drawn) | 0 | 14* | -5 | 8
Cc1ccc(C)n1-c1ccc(N2CCOCC2)cc1 | -9 | -10 | -2 | -11
COc1cccc(/C=N/NC(=O)CNC(=O)/C=C\c2ccccc2)c1O | nt | nt | nt | 58*
O=C(c1ccccc1)c1c2c(cc3sc4ccccc4[n+]13)-c1cccc3cccc-2c13 | 1 | 1 | -7 | 22*
Cc1ccnc(NC(=O)c2cccs2)c1 | -1 | 1 | 86* | -2
Oc1ccc(C[C@H]2CNC(=S)N2CC2CCCN2C[C@H](Cc2ccc(O)cc2)N2C[C@H](Cc3ccc(O)cc3)N(CC3CCCCCC3)C2=S)cc1 (stereo partly drawn) | nt | nt | nt | 14
CC[C@H](C)[C@H](NC(N)=O)C(=O)NNC(=O)c1ccc(COc2cccc3cccnc23)cc1 | nt | nt | nt | -7
CC1CCC(NC(=O)CN(C)S(=O)(=O)c2cnc[nH]2)CC1 (stereo not drawn) | -4 | -4 | 2 | 5
SMILES | p47phox inh | Efa HMGR inh | 14-3-3 Bad PPI | dFosB activator
COc1ccc(N(CC(=O)Nc2ccc(F)cc2)S(=O)(=O)c2ccccc2[N+](=O)[O-])c(OC)c1 | -2 | 5 | -6 | -5
CC(=O)NC1C(Oc2cccc(C)c2)OC2COC(c3ccco3)OC2C1O (stereo not drawn) | -4 | -5 | -10 | 2
O=C(Nc1ccc(N2CCCC2)cc1)c1cc(Br)ccc1Cl | nt | nt | nt | 52*
COc1ccc(-c2nn(-c3ccccc3F)cc2CNCCn2nc(C)cc2C)cc1 | -10 | -10 | -2 | 1
CN(Cc1ccccc1)c1nnc(N)s1 | -23 | 1 | -4 | 2
COC(=O)c1ccccc1S(=O)(=O)N1CCC(C(=O)OCC(=O)NC2CCCCC2C)CC1 (stereo not drawn) | nt | nt | nt | -5
CCCOc1ccc(/C(O)=C2\C(=O)C(=O)N(CCCOC)C23C(=O)N(C)c2ccccc23)cc1 (stereo not drawn) | 1 | -7 | 70* | 3
